The source made the active and inactive calls.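 The calls were made as follows, unless noted: active = inhibition above 20% together with a positive visual image hit; inconclusive = visual image hit but inhibition not above 20%; inactive = no visual image hit.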

We go through 14 molecules from PubChem BioAssay.

The nature of experiment [1]: inhibitors of TNFa-induced NFkB p65 translocation, primary screen, imaging, HUVEC, MLSMR starter and 10KST1 sets (AID 438).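 Also: compound added about 3h40 before a 20 min TNFalpha stimulation.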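 As to inhibition: signal is the nuclear over cytoplasmic p65 intensity ratio per well.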 The note with it: HUVEC TNFa-induced p65 nuclear translocation; cell count: measured here: nuclei count (cytotoxicity indicator), at 2.08 µM; inhibition: at 2 µM, stronger effect = higher value, 0% TNFa-plus-vehicle, 100% no-TNFa wells.
A short description of experiment [2]: inhibitors of mutant huntingtin aggregation, primary screen, imaging, exon1htt(103Q)mCFP cells, high-content imaging (AID 483;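 active = visual image review flags a hit and inhibition of aggregation exceeds 20%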;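 also: compound exposure lasted 3 days before fixation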;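 as to nuclei count: percent of the per-plate median nuclei count of sample wells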). As to conditions: exon1htt(103Q)mCFP cell line, aggregate imaging, at 2 µM; inhibition of aggregation: stronger effect = higher value; nuclei count: measured here: cell count, toxicity.
Experiment [3] can be described thus: inhibitors of E-selectin induction by TNFa, primary screen, imaging, HUVEC, immunofluorescence, MLSMR starter and 10KST1 sets (AID 487;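 active = visually confirmed hit in the image check and inhibition above 20%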;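 as to inhibition: signal is fraction of cell area covered by stained E-selectin grains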;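 as to nuclei count: 100% = median nuclei count of all wells on the same plate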). The note with it: HUVEC TNFalpha-induced E-selectin immunofluorescence imaging, at 2 µM; inhibition: stronger effect = higher value; nuclei count: measured here: cell number, toxicity.
The target of experiment [4] is Voltage-gated potassium channel subunit beta-2 (Rattus norvegicus) (UniProt P62483). The experiment in a line: KvBeta enzyme negative modulators, primary screen, biochemical, NADPH fluorescence (AID 622;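 active = fluorescence slope higher than the sample average by over 3 SD, cut at about -0.22 in these data, passing the limit was not always enough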;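 also: slope of raw intensity against log time taken from 70 to 1610 s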). As to conditions: recombinant KvBeta, 4-cyanobenzaldehyde reduction, at 10 µM, stronger effect = higher value.
Voltage-gated potassium channel subunit beta-2 (Rattus norvegicus), sequence (P62483 whole entry, looked up): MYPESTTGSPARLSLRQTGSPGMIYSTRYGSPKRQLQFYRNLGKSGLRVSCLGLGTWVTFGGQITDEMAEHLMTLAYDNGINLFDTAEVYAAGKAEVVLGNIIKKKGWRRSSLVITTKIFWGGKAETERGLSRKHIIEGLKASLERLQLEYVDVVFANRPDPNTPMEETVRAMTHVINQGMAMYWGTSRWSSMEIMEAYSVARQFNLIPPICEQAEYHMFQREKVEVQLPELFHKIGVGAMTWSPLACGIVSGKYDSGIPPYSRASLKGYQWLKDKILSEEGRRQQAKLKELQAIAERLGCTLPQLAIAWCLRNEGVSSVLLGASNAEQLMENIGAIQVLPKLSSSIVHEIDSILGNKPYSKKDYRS
Experiment [5] has the same target. Put plainly: KvBeta positive modulators, primary screen, biochemical, NADPH fluorescence (AID 623;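 active = NADPH fluorescence slope more negative than the mean of all samples by about 3 SD, 99.7% confidence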;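 also: fluorescence intensity change per second fitted from 20 to 320 s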). As to conditions: Recombinant KvBeta, NADPH fluorescence decrease slope, 10 min; at 10 µM; stronger effect = lower value.
Experiment [6] has as its target Alpha-2C adrenergic receptor (Homo sapiens) (UniProt P18825). The experiment in a line: modulators of alpha2C/GIRK thallium flux, primary screen, cell-based, HEK293 alpha2C/GIRK1/2 (AID 624;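 active = fluorescence slope after compound addition differing from the mean of all screened samples at 99.7% confidence, in either direction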;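 also: slope of fluorescence ratio to pre-addition baseline per second over 15 to 24 s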). The note with it: thallium flux BTC fluorescence, at 10 µM, actives lie on both sides.
The nature of experiment [7]: inhibitors of Sendai virus-induced IRF3 signaling, primary screen, TLR/RLR signaling modifier project, cell-based, Sendai virus stimulus, luciferase, 10K MLSCN set (AID 602276;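 active = inhibition at or above 50% at 10 µM; inactive = inhibition below 50%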;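 also: firefly luciferase from ISG56 promoter only with Renilla not read in this screen; 0% = Sendai virus plus DMSO and 100% = medium plus DMSO without virus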). As to conditions: HEK293 RL24 IRF3 luciferase reporter, at 10 µM, stronger effect = higher value.
A short description of experiment [8]: inhibitors of poly I:C-induced TLR3 signaling, primary screen, cell-based, poly I:C stimulus, luciferase, 10K MLSCN set (AID 602277;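 active = inhibition of the reporter signal at or above 50%; inactive = inhibition below 50%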). As to conditions: HEK293-TLR3 RL24 IRF3 luciferase reporter, at 10 µM, stronger effect = higher value.

Alpha-2C adrenergic receptor (Homo sapiens), sequence (P18825 whole entry, looked up): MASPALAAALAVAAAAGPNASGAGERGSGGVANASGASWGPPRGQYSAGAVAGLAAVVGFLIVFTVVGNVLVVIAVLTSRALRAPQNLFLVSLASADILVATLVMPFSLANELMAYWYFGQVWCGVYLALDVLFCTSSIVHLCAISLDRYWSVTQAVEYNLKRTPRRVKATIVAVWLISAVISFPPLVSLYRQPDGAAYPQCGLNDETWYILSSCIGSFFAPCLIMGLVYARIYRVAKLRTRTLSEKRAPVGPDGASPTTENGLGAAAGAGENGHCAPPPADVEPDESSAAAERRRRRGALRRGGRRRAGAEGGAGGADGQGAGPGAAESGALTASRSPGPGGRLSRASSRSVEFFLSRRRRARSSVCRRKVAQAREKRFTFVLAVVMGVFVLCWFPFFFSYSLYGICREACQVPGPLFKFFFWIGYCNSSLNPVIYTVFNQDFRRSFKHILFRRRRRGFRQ

`Cc1ccc(Cn2c(NCCc3ccccc3)nc3c2c(=O)n(C)c(=O)n3C)cc1`: the cell count in experiment [1] is 368. Also, the inhibition in experiment [1] is 6.8% (inactive); in experiment [3] it was -203% (inactive); in experiment [7], 34.6% (inactive); in experiment [8], 29.6% (inactive). The inhibition of aggregation in experiment [2] is 6.1% (inactive). Moreover, the nuclei count in experiment [2] stood at 98.7%; in experiment [3] it was 108%. Also, in experiment [4], the fluorescence slope is -0.597 (inactive). Further, the NADPH fluorescence slope in experiment [5] was -6.3e-06 (inactive). The slope in experiment [6] is 0.00517 (inactive).

`O=C(c1ccncc1)N1CCN(C(=O)c2cccs2)CC1`: in experiment [1], the cell count stood at 454. The inhibition in experiment [1] is -3.3% (inactive); in experiment [3] it was 0.5% (inactive); in experiment [7] it was 12.1% (inactive); in experiment [8] it was 14.2% (inactive). The inhibition of aggregation in experiment [2] is 1.6% (inactive). In addition, the values for the nuclei count in experiment [2] and in experiment [3] were 110% and 106%, respectively. The fluorescence slope in experiment [4] was -0.459 (inactive). For the same molecule, in experiment [5], the NADPH fluorescence slope was -3e-05 (inactive). The slope in experiment [6] is 0.00631 (inactive).

Take `Cc1cc(C)c(C(=O)CSc2nnc(-c3ccccc3Br)o2)cc1C`: the cell count in experiment [1] is 433. The inhibition in experiment [1] is 2.9% (inactive); in experiment [3], -64.9% (inactive); in experiment [7] it was 9.09% (inactive); in experiment [8], 3.14% (inactive). Also, in experiment [2], the inhibition of aggregation was -0.1% (inactive). Moreover, the nuclei count in experiment [2] came to 97.3%; in experiment [3], 124%. In addition, in experiment [4], the fluorescence slope is -0.397 (inactive). For the same molecule, in experiment [5], the NADPH fluorescence slope was -2.6e-05 (inactive). Moreover, in experiment [6], the slope was 0.00604 (inactive).

As for `O=C(CN1CCN(c2ncccn2)CC1)Nc1ccccc1-n1cccc1`, in experiment [1], the cell count was found to be 327. Moreover, the inhibition in experiment [1] is 13.4% (inactive); in experiment [3] it was 25.5% (inactive); in experiment [7] it was 14.7% (inactive); in experiment [8], 8.32% (inactive). In experiment [2], the inhibition of aggregation was 16% (inactive). The nuclei count in experiment [2] is 81.3%; in experiment [3] it was 93.4%. Besides, in experiment [4], the fluorescence slope is -0.621 (inactive). Also, in experiment [5], the NADPH fluorescence slope was -6.7e-06 (inactive). Besides, in experiment [6], the slope is 0.006 (inactive).

For `CCOC(=O)c1oc2ccccc2c1CSc1nnnn1-c1ccc(C)cc1`, in experiment [1], the cell count turned out to be 371. Further, the inhibition is -3.4% (inactive) in experiment [1], -60.7% (inactive) in experiment [3], -16.8% (inactive) in experiment [7] and 1.2% (inactive) in experiment [8]. The inhibition of aggregation in experiment [2] is 8.2% (inactive). For the same molecule, the nuclei count in experiment [2] amounted to 88.1%; in experiment [3], 106%. In experiment [4], the fluorescence slope was -0.613 (inactive). Further, in experiment [5], the NADPH fluorescence slope is -2.5e-05 (inactive). The slope in experiment [6] is 0.00768 (inactive).

For `CCCN1CCN(CCCNC(=O)Cn2ncc3c4ccccc4n(C)c3c2=O)CC1`, the cell count in experiment [1] worked out at 509. Besides, the inhibition in experiment [1] was -3% (inactive); in experiment [3] it was -61.4% (inactive); in experiment [7] it was -2.18% (inactive); in experiment [8], 34.8% (inactive). Besides, in experiment [2], the inhibition of aggregation is -2.1% (inactive). Further, the nuclei count in experiment [2] came to 101%; in experiment [3], 110%. The fluorescence slope in experiment [4] is -0.615 (inactive). Also, the NADPH fluorescence slope in experiment [5] was 2.2e-07 (inactive). Besides, the slope in experiment [6] is 0.00665 (inactive).

On to `N#Cc1ccccc1Cn1c(=O)n(Cc2ccc(C(=O)NCc3ccco3)cc2)c(=O)c2sccc21`, for which the cell count in experiment [1] was determined as 865. The inhibition in experiment [1] is -0.6% (inactive); in experiment [3], -55.6% (inactive); in experiment [7], 11.4% (inactive); in experiment [8], 17.2% (inactive). The inhibition of aggregation in experiment [2] is 9.3% (inactive). Also, the nuclei count was 120% in experiment [2] and 115% in experiment [3]. In experiment [4], the fluorescence slope is -0.577 (inactive). Besides, the NADPH fluorescence slope in experiment [5] was -4.1e-05 (inactive). In experiment [6], the slope was 0.00686 (inactive).

Take `O=C(O)c1cc2c(s1)CCCC2`: the cell count in experiment [1] was 473. For the same molecule, the inhibition in experiment [1] was 6.3% (inactive); in experiment [3] it was 15.7% (inactive); in experiment [7], 4.53% (inactive); in experiment [8], 8.58% (inactive). For the same molecule, the inhibition of aggregation in experiment [2] was 8.1% (inactive). Besides, the nuclei count in experiment [2] was 100%; in experiment [3] it was 111%. In experiment [4], the fluorescence slope was -0.383 (inactive). The NADPH fluorescence slope in experiment [5] was -2.9e-06 (inactive). In addition, the slope in experiment [6] was 0.00578 (inactive).

As to `CCOc1cc(C(=O)NCc2nnc(SCC(=O)OC)n2C)cc(OCC)c1OCC`, the cell count in experiment [1] is 291. The inhibition in experiment [1] is 10% (inactive); in experiment [3] it was 1.2% (inactive); in experiment [7], 10.7% (inactive); in experiment [8] it was 16% (inactive). Besides, in experiment [2], the inhibition of aggregation is 17% (inactive). Further, the nuclei count was 55.3% in experiment [2] and 101% in experiment [3]. Moreover, the fluorescence slope in experiment [4] was -0.337 (inactive). Further, the NADPH fluorescence slope in experiment [5] was -1.2e-05 (inactive). Moreover, the slope in experiment [6] is 0.00327 (inactive).

In the case of `CCOC(=O)c1ccc(Oc2cc(C)nc(SC)n2)cc1`, the cell count in experiment [1] was 484. Besides, the inhibition was 10.1% (inactive) in experiment [1], -192% (inactive) in experiment [3], 15.8% (inactive) in experiment [7] and 19.9% (inactive) in experiment [8]. Moreover, the inhibition of aggregation in experiment [2] is 13.3% (inactive). Besides, the nuclei count turned out to be 117% in experiment [2] and 134% in experiment [3]. In addition, the fluorescence slope in experiment [4] was -0.47 (inactive). The NADPH fluorescence slope in experiment [5] was -9.6e-06 (inactive). For the same molecule, the slope in experiment [6] is 0.00614 (inactive).

In the case of `Cc1noc(C)c1CSc1nnc2scc(-c3ccc(Cl)cc3)n12`, in experiment [1], the cell count worked out at 339. Also, the inhibition in experiment [1] was -0.4% (inactive); in experiment [3] it was -88.2% (inactive); in experiment [7], -1.42% (inactive); in experiment [8], 6.73% (inactive). Further, the inhibition of aggregation in experiment [2] was -18.6% (inactive). In addition, the nuclei count in experiment [2] is 120%; in experiment [3], 122%. The fluorescence slope in experiment [4] was -0.52 (inactive). The NADPH fluorescence slope in experiment [5] was -2.1e-05 (inactive). Also, the slope in experiment [6] is 0.00506 (inactive).

As for `O=C(C1CCN(c2nnc(-n3cccc3)s2)CC1)N1CCOCC1`, in experiment [1], the cell count came out at 661. The inhibition in experiment [1] was -2.9% (inactive); in experiment [3] it was -50.3% (inactive); in experiment [7] it was 7.65% (inactive); in experiment [8], 18% (inactive). Also, in experiment [2], the inhibition of aggregation was 6.4% (inactive). Further, the nuclei count in experiment [2] is 123%; in experiment [3], 102%. Besides, in experiment [4], the fluorescence slope is -0.418 (inactive). Moreover, the NADPH fluorescence slope in experiment [5] is -4.1e-05 (inactive). In addition, in experiment [6], the slope was 0.00592 (inactive).

On to `COc1ccc2cc(C(c3nnnn3C3CCCCC3)N3CCCCCC3)c3nnnn3c2c1` (centres undefined), for which the cell count in experiment [1] stood at 828. For the same molecule, the inhibition in experiment [1] is -6.7% (inactive); in experiment [3], -10.3% (inactive); in experiment [7], 7.67% (inactive); in experiment [8], -2.36% (inactive). Moreover, in experiment [2], the inhibition of aggregation was -7.5% (inactive). Besides, the nuclei count in experiment [2] was found to be 108%; in experiment [3] it was 114%. Further, the fluorescence slope in experiment [4] is -0.444 (inactive). In experiment [5], the NADPH fluorescence slope was -3.1e-06 (inactive). Further, the slope in experiment [6] is 0.00937 (inactive).

With `C=CCOC(=O)C1=C(C)OC(N)=C(C#N)C1c1ccc2c(c1)OCO2` (centres undefined), the cell count in experiment [1] stood at 229. Moreover, the inhibition in experiment [1] was 13.4% (inactive); in experiment [3] it was 9.6% (inactive); in experiment [7] it was -2.6% (inactive); in experiment [8], 7.38% (inactive). Besides, the inhibition of aggregation in experiment [2] was -3% (inactive). Besides, the nuclei count in experiment [2] came out at 90.4%; in experiment [3], 136%. Also, the fluorescence slope in experiment [4] is -0.602 (inactive). Also, the NADPH fluorescence slope in experiment [5] was -3.1e-05 (inactive). For the same molecule, the slope in experiment [6] is 0.00567 (inactive).
